A selection: hits, their analogues and other compounds. The true share with any hit is near 2.4%.
FEN1 inhibitor: human FEN1 inhibition. P39748. Recombinant FEN1 flap cleavage, fluorescence, 15 min. Potency, µM (titrated, usually from 114 µM), actives largely listed as inhibitors. 390,000 compounds, 0.35% hits; note: nearly all actives have a fitted effect of over 65% in size
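FEN1 at 10 nM preincubated with compounds 15 min at room temperature, then flap DNA substrate added at 50 nM final. Signal read at 0 and 15 min; concentration-response fitted with four-parameter Hill equation.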
WRN inhibitor: inhibitors of human WRN helicase | 360,000 compounds, 0.46% hits | Q14191 | WRN helicase unwinding, fluorescent forked duplex, kinetic | Potency, µM (titrated, usually from 114 µM), most hits filed as inhibitors; note: nearly all actives have a fitted effect of over 55% in size
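Kinetic fluorescence helicase assay: unwinding of a quenched forked DNA duplex (100 nM final) with 2 mM ATP final raises red fluorescence (525/598 nm). Compounds sat 15 min at room temperature with 20 nM WRN beforehand.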
POLB inh: DNA polymerase beta (human) inhibition. P06746. Pol beta primer extension/strand displacement, fluorescence kinetic. Potency, µM (titrated, usually from 114 µM), hits mostly inhibitors. 340,000 compounds, 1.3% hits
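Preincubation: enzyme (10 nM) with compound, 15 min, RT. Reaction: substrate added to 50 nM final. Reads: 0 and 10 min. Analysis: normalized, Hill fit.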
Pol iota inh: DNA polymerase iota (human) inhibition; Pol iota fluorescent replication assay, 10 min; 390,000 compounds, 1% hits; Potency, µM (doses to about 115 µM), hits mostly inhibitors; Q9UNA4
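Pol iota at 10 nM preincubated 15 min with compounds at room temperature; reaction started with fluorescent substrate, 50 nM final. Fluorescence read kinetically at 0 and 10 min; buffer-only wells as negative control.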
POLH inh: blocks human DNA polymerase eta activity; Q9Y253; recombinant Pol eta, fluorescent DNA replication assay; Potency, µM (series often up to 114 µM), hits mostly inhibitors; 390,000 compounds, 1.2% hits
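Pol eta (10 nM) was preincubated with compounds for 15 min at room temperature, after which fluorescent replication substrate (50 nM final) was added to start the reaction. Fluorescence was read kinetically at 0 and 10 min.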
Pol kappa inh: blocks human DNA polymerase kappa activity; Q9UBT6; purified Pol kappa, fluorescent DNA synthesis assay, 10 min; Potency, µM (top dose mostly 107 µM), hits mostly inhibitors; 400,000 compounds, 0.53% hits
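Kinetic fluorescence readout at 0 and 10 min followed reaction start with substrate at 50 nM final. Beforehand, enzyme (10 nM Pol kappa) stood 15 min with compound at room temperature; buffer-only wells were negative controls.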
Numbers stand for hits; n = inactive; u = inconclusive; x = not tested or not shown; ! = a repeat was not active; [ ] = remark or other dose. Calls come from the whole dose curve; as a rule, active = well fitted curve in the direction sought with a large enough effect; inconclusive = small, poorly fitted or top-dose-only effect, or another doubt; inactive = no such curve, though single readings can be large; an effect the other way counts as inactive or inconclusive.

SMILES	FEN1 inhibitor	WRN inhibitor	POLB inh	Pol iota inh	POLH inh	Pol kappa inh
Cc1oc(-c2ccccc2Cl)nc1CSCC(=O)N1CCCC1	n	n	79.4µM	n	n	n
CCOc1ccc(-n2ccnc2SCC(=O)Nc2nc3ccc(C)cc3s2)cc1	n	x	25.1µM	n	89.1µM	n
COc1cc(/C=C2\C(=N)N3N=C(C)SC3=NC2=O)cc(OC)c1OCCOc1ccccc1C	n	n	n	u	n	n
CCOc1cccc(C2/C(=C(/O)c3ccc4c(c3)CC(C)O4)C(=O)C(=O)N2CCN2CCOCC2)c1 (centres undefined)	n	n	n	n	n	n
Cc1ccc(C)c(-n2nnnc2SCC(=O)Nc2cccc(-c3nnc4n3CCCCC4)c2)c1	n	n	n	n	n	n
CCOc1ccc(C2Nc3cccc4cccc(c34)N2)cc1OC	n	n	n	u	u	n
CCOC(=O)C1=C(O)/C(=C/c2cn(CC(=O)NCC3CCCO3)c3ccccc23)SC1=Nc1ccc(C)cc1 (centres undefined)	n	n	x	u	14µM	n
Cc1ccc2c(c1)c1c3n2CCN(C(=O)c2ccc(C(F)(F)F)cc2)C3CCC1 (centres undefined)	n	x	n	n	n	n
COc1ccc(CCNC(=O)c2ccc3nc(-c4ccco4)c(-c4ccco4)nc3c2)cc1OC	u	35.5µM	35.5µM	12.6µM	79.4µM	44.7µM
CCN1/C(=C/c2cc[n+](C)cc2)C=Cc2cc(C)ccc21	u	n	22µM	u	u	n
N#Cc1ccc(C(=O)N(Cc2ccccc2)c2ccccc2)cc1	n	n	n	n	n	n
CCOC(=O)C1=C(C)NC(C)=C(C(=O)OCC)C1c1ccc(C)o1	n	n	n	n	n	n
O=C(CSc1ccc2nnc(-c3cccs3)n2n1)N1CCCC1	n	n	45µM	n	n	n
CC(C)(C)OC(=O)NCCC(=O)N/N=C/c1cccc2cccnc12	n	n	n	n	n	n
COc1ccc(/C=C2\SC(=N)N(c3nccs3)C2=O)cc1OC	79µM	n	u	n	u	n
O=c1oc2ccccc2c2c1C1O[C@](c3ccsc3)(Cc3c1ccc1ccccc31)O2	x	x	12.6µM	x	x	x
CCOc1ccc(C(c2c(C)[nH]n(-c3ccccc3)c2=O)c2c(C)[nH]n(-c3ccccc3)c2=O)cc1OC	u	x	n	0.708µM	n	n
C=CC(=O)Oc1ccc(N2Cc3ccccc3C2=O)cc1	n	56.2µM	x	39.8µM	31.6µM	n
C/C=C1\C(OC2OC(CO)C(O)C(O)C2O)OC=C(C(=O)OC)C1CC(=O)OCC1C(C)C(OC(=O)CC2C(C(=O)OC)=COC(OC3OC(CO)C(O)C(O)C3O)/C2=C\C)CC1C(CO)CO (centres undefined)	n	n	25µM	79µM	u	79µM
N#C/C(=C/c1cn(Cc2ccc(F)cc2)c2ccccc12)C(=O)Nc1cccc(Cl)c1	89µM	x	n	56µM	n	u
CCCCC(=O)Nc1nnc(/C=C/c2ccc(OC)cc2)s1	n	n	u	n	n	n
COCCCNC(=O)c1ccc(Cn2c(=O)c3ccccc3n(CC(=O)Nc3c(C)cccc3C)c2=O)cc1	n	x	50µM	89µM	n	n
NC(=O)CSc1nnc(NC(=O)C2CC(=O)N(c3ccc(F)cc3)C2)s1 (centres undefined)	n	n[11.6 µM]	n	n	50.1µM	n
COc1ccc(N2Cc3ccccc3C2=O)cc1	n	n	n	n	n	n
CCCCCCCCCCCCCCCC(=O)N[C@@H](COP(=O)(O)O)C(=O)O	x	x	x	x	x	26.7µM!
SMILES	FEN1 inhibitor	WRN inhibitor	POLB inh	Pol iota inh	POLH inh	Pol kappa inh
COc1ccc(NC2CCCN(C(=O)c3ccc4nccnc4c3)C2)cc1OC (centres undefined)	n	n	n	n	n	n
Cc1ccccc1Nc1nc(N)nc(COC(=O)c2ccccc2)n1	n	n	n	n	n	n
O=C(COc1ccccc1)Nc1sc2c(c1C(=O)NCc1cccnc1)CCCC2	n	n	35µM	u	u	n
COc1ccc(CCNC(=O)CSc2ccsc2[N+](=O)[O-])c(OC)c1	n	n[11.6 µM]	u	u	44.7µM	n
CC1=C(C(=O)N(C)C)CC(CC(=O)NCc2cccs2)C(=O)N1Cc1ccccc1 (centres undefined)	x	n	x	x	n	x
CC1=NN(c2ccccc2)C(=O)C1C(=O)c1cc([N+](=O)[O-])cc([N+](=O)[O-])c1 (centres undefined)	n	n	n	15.8µM	n	n
Cc1sc2ncnc(SCC(=O)NC(=O)NCc3ccco3)c2c1C	n	n	11µM	u	89µM	u
CCN(CC)S(=O)(=O)c1cccc(C(=O)N/N=C/c2c(C)nn(-c3ccccc3)c2Cl)c1	n	n	14µM	n	n	n
Cc1ccc(-c2cc(C(F)(F)F)n3nc(-c4ccc(Cl)cc4)cc3n2)cc1	n	x	n	n	n	n
CCOc1ccccc1NC(=O)CN(C)S(=O)(=O)c1ccc2[nH]c(=O)oc2c1	n	n	n	n	n	n
Cc1c2c(=O)n(-c3nc4ccccc4s3)nc-2cc(O)n1Cc1ccccc1	u	n[11.6 µM]	u	35.5µM	44.7µM	u
O=C1NN(c2cccc(Br)c2)C(=O)/C1=C/c1cccs1	n	n	n	u	79µM	n
O=Cc1ccccc1C=O	x	x	x	x	x	24µM
Cc1ccc(NC(=O)CN(C)C(=O)Cn2ncc(Cl)c(Cl)c2=O)cc1	n	u	u	44.7µM	u	n
O=C1C(Cl)=C(NS(=O)(=O)c2ccc([N+](=O)[O-])cc2)C(=O)c2ccccc21	n	79µM	n	u	u	n
Cc1cccc(N=C2C(=O)Nc3c(Cl)cccc32)c1	n	n	n	u	n	n
COc1ccc2c(c1)Cc1sc(NC(=O)c3cccs3)nc1-2	n	n	n	n	u	n
COc1ccc(C(=O)Nc2cccc(S(C)(=O)=O)c2)cc1OC	n	n	n	n	n	n
COc1ccc(F)cc1S(=O)(=O)NCc1ccccc1	n	n	n	n	n	n
CC1=C(C(=O)N2CCOCC2)CC(CC(=O)NCc2cccc3ccccc23)C(=O)N1Cc1ccc(F)cc1 (centres undefined)	x	n	x	x	n	x
Cc1cc(C)nc(Nc2nc3ccccc3o2)n1	n	n	n	n	n	n
CC(C)(C)c1cccc(/C=N/O)c1O	u	n	n	n	n	n
Cc1ccc(S(=O)(=O)N(C)C)cc1NC(=O)COC(=O)/C=C/c1cnc2ccccc2n1	n	n	n	n	n	n
COc1cccc(N2CC(C(=O)Nc3nnc(SCCC4OCCO4)s3)CC2=O)c1 (centres undefined)	n	n[11.6 µM]	n	u	44.7µM	n
CCOc1ccccc1C(=O)NCc1nc2cccnc2n1Cc1ccc(C)cc1	n	x	n	n	n	n
O=C(O)COc1ccc(/C=C/c2ccc3cccc([N+](=O)[O-])c3n2)cc1	n	n	n	u	20µM	u
S=C(Nc1cccnc1)Nc1cccc2cnccc12	n	n	n	u	n	n
Cc1[nH]n(-c2ncc(-c3ccccc3)s2)c(=O)c1C(c1ccc(Br)cc1)C(C#N)C#N (centres undefined)	u	u	45µM	u	22µM	u
